Experiment [1] deals with TRPC4 beta (transient receptor potential cation channel C4), mouse. The experiment can be described thus: activators of mouse TRPC4 channel, confirmation, cell-based, Fluo4 calcium, HEK293 TRPC4beta/mu-opioid, duplicates, 10 µM (AID 2426;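 active = fluorescence ratio normalized to control raised more than 50% in primary screen plus both repeat runs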). The following applies: Fluo4 calcium fluorescence, at 10 µM; hits give high values.
For experiment [2], the system named is transient receptor potential cation channel C4 beta (TRPC4), mouse. The experiment can be described thus: activators of mouse TRPC4 channel, confirmation, cell-based, second round, Fluo4, HEK293 TRPC4beta/mu-opioid, 1 µM (AID 2461;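 active = primary screen active and over 50% activation in each of two duplicate runs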). The settings on record: Fluo4 calcium fluorescence, at 1 µM; hits give high values.
Experiment [3] has as its system TRPC4 (transient receptor potential cation channel C4 beta), mouse. Put plainly: positive allosteric modulators of mouse TRPC4, confirmation, cell-based, second round, Fluo-4, HEK293 TRPC4beta/mu-opioid, 1 µM (AID 2554;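 active = primary screen hit whose fluorescence ratio, in both repeats, exceeds the weak agonist control mean by 3 SD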). The settings on record: DAMGO EC20, Fluo-4 calcium flux, at 1 µM; hits give high values.
Experiment [4] has as its system TRPC4 beta (transient receptor potential cation channel C4), mouse. The experiment can be described thus: positive allosteric modulators of mouse TRPC4, confirmation, cell-based, Fluo-4, HEK293 TRPC4beta/mu-opioid (AID 2555;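 active = primary screen hit whose calcium fluorescence ratio, in both repeats, exceeds the weak agonist control mean by 3 SD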). The following applies: DAMGO EC20, Fluo-4 calcium flux, at 10 µM; hits give high values. In general terms: A change in cytosolic calcium serves as a functional read-out for many receptors and channels.

Experiment [5] deals with Short transient receptor potential channel 4 (Mus musculus) (UniProt Q9QUQ5). The experiment can be described thus: inhibitors of mouse TRPC4 channel, confirmation, cell-based, Fluo4, HEK293 TRPC4beta/mu-opioid (AID 2636;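 active = calcium signal cut by more than 3 SD below the full-agonist control yet still positive, in both repeats and the earlier primary screen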). The settings on record: DAMGO, Fluo4 calcium flux, at 10 µM; hits give high values.
The target is the same in experiment [6]. The experiment can be described thus: inhibitors of mouse TRPC4 channel, confirmation, cell-based, second round, Fluo4, HEK293 TRPC4beta/mu-opioid, 1 µM (AID 2637;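 active = calcium signal ratio cut to more than 3 SD under the fully stimulated control mean yet still positive, in both repeats and the primary screen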;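 for inhibition: percent of integrated ratio relative to wells lacking test compound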). The settings on record: Fluo4 calcium flux, DAMGO, at 1 µM; hits give high values.
The target is the same in experiment [7]. Put plainly: mouse TRPC4 channel activators, dose response, cell-based, HEK293 TRPC4/mu-opioid, Fluo-4 calcium (AID 434937). The settings on record: HEK293 TRPC4 cells, Fluo-4 calcium fluorescence ratio; series mostly up to 20 µM.
For experiment [8] the target is unchanged. Put plainly: TRPC4 positive allosteric modulators, dose response, cell-based, HEK293 TRPC4/mu-opioid, Fluo-4 calcium, EC20 DAMGO (AID 434941;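 active = earlier screen potentiator hit that boosts the TRPC4 ion channel at some dose, with a dose response; inactive = no potentiation, no dose response, or not a prior hit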;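 note: calcium entry triggered by an EC20 dose of DAMGO at the co-expressed mu-opioid receptor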). The settings on record: HEK293 TRPC4/mu-opioid cells, Fluo-4 calcium fluorescence; series mostly up to 20 µM.
Experiment [9] deals with Short transient receptor potential channel 6 (Mus musculus) (UniProt Q61143). Put plainly: inhibition of mouse TRPC6 channel, confirmation, selectivity assay for TRPC4 inhibitor project, cell-based, HEK293, membrane potential dye, duplicate (AID 434948;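 active = active in primary screen and both duplicates, each dropping signal beyond three positive-control SD with fluorescence still positive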). The following applies: HEK293 TRPC6, membrane potential dye fluorescence, at 10 µM, stimulated with maximal-effect acetylcholine; hits give high values.

Experiment [10] has the same target. The experiment can be described thus: activation of mouse TRPC6 channel, confirmation, selectivity assay for TRPC4 activator project, cell-based, HEK293, membrane potential dye, duplicate (AID 434950;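 active = membrane potential signal rise above negative control mean plus 3 SD in both duplicates, also active in the earlier TRPC4 screen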). The settings on record: HEK293 TRPC6, membrane potential fluorescence, at 10 µM; hits give high values.
For experiment [11] the target is unchanged. Put plainly: TRPC6 potentiation by TRPC4 potentiator hits, confirmation, selectivity assay for TRPC4 potentiator project, HEK293 cells, membrane potential dye, duplicate (AID 434952;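 active = compound raising the membrane signal above positive-control mean plus 3 SD in both repeats, and a primary screen hit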). The settings on record: HEK293 TRPC6, membrane potential dye fluorescence, at 10 µM, maximal acetylcholine added after compound; hits give high values.
The target in experiment [12] is Short transient receptor potential channel 4 (Mus musculus) (UniProt Q9QUQ5). The experiment can be described thus: calcium flux activators in TRPC4/5HT1a cells, counter-screen for TRPC4 activator project, cell-based, second counter screen, HEK293 TRPC4/5HT1a, Fluo-4 (AID 434977;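 active = calcium signal rise above buffer-control mean plus 5 SD in both duplicates, and also a hit in the primary screen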). The following applies: Fluo-4 calcium flux, at 10 µM; hits give high values.
A short description of experiment [13]: calcium flux inhibitors in TRPC4/5HT1a cells, confirmation, counter-screen for TRPC4 inhibitor project, cell-based, second counter screen, HEK293 TRPC4/5HT1a, Fluo-4 (AID 434978;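 active = primary screen active whose calcium signal fell more than 3 SD beyond the full-serotonin control mean in both duplicate plates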;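 for outcome: serotonin given first at submaximal then at maximal dose after compound preincubation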). The following applies: Fluo-4 calcium flux, at 10 µM, serotonin added to trigger calcium flux; hits give high values.
For experiment [14], the system named is TRPC4 (mouse), co-expressed with 5HT1a in HEK293. Put plainly: calcium flux potentiators in TRPC4/5HT1a cells, confirmation, counter-screen for TRPC4 potentiator project, cell-based, second counter screen, HEK293 TRPC4/5HT1a, Fluo-4 (AID 434979;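 active = signal rise over 3 SD above mean of control wells given weak agonist, in both repeats and first screen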). The settings on record: Fluo-4 calcium flux, at 10 µM, serotonin added at its EC20 dose; hits give high values.
Experiment [15] in a line: calcium flux activation in mu-opioid HEK293 cells, confirmation, counter-screen for TRPC4 activator project, cell-based, HEK293 mu-opioid receptor line (AID 449723;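 active = hit in primary screen, with calcium signal over 5 SD above buffer well mean in both duplicates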;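 note: counter screen cells carry the mu-opioid receptor alone and lack TRPC4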). The settings on record: Fluo-4 calcium fluorescence, at 10 µM; hits give high values.
Experiment [16] in a line: calcium flux enhancement in mu-opioid HEK293 cells, confirmation, counter-screen for TRPC4 allosteric potentiator project, cell-based, HEK293 mu-opioid receptor line (AID 449724;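 active = calcium signal rise more than 3 SD above the low-dose agonist control mean, in both duplicate plates and the primary screen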;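 note: HEK293 cells carrying mu-opioid receptor only with no TRPC4 channel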). The following applies: Fluo-4 calcium flux, at 10 µM, compound added before EC20 DAMGO stimulus; hits give high values.

Molecules are shown by their SMILES. For some assays here: Measured potencies and affinities stand elsewhere. Calls of active or inactive are those of the source.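 Rule for the calls, unless noted: active = primary screen activator hit with a dose response curve and TRPC4 channel activation at any tested dose; inactive = no activation, no dose response, or not a primary hit.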

Sequence of Short transient receptor potential channel 4 (Mus musculus) (Q9QUQ5 whole entry, looked up): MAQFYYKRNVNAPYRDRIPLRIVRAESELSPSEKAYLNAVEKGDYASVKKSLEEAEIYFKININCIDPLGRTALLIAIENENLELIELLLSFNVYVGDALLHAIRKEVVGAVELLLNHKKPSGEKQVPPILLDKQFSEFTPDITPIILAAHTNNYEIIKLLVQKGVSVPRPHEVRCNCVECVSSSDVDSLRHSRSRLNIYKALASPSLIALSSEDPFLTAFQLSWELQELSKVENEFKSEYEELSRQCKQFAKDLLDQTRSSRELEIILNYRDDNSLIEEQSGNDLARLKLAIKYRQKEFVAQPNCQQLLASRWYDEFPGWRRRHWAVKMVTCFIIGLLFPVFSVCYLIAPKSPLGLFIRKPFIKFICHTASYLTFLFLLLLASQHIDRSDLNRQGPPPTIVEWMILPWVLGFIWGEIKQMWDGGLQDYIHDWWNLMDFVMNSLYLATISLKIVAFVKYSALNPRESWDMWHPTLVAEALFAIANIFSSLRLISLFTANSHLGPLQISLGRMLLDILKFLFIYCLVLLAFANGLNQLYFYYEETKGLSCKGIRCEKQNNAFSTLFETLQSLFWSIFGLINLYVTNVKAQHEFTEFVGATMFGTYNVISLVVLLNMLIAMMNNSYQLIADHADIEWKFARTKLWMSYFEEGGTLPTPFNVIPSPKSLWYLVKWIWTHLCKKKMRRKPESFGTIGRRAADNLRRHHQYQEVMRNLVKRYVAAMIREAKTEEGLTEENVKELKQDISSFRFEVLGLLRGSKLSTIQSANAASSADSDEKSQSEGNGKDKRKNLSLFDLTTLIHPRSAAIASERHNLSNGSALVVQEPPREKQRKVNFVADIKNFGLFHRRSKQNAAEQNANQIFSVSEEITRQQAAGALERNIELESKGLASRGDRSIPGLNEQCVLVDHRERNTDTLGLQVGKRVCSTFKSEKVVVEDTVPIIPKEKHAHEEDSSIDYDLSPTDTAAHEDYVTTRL
Sequence of Short transient receptor potential channel 6 (Mus musculus) (Q61143 whole entry, looked up): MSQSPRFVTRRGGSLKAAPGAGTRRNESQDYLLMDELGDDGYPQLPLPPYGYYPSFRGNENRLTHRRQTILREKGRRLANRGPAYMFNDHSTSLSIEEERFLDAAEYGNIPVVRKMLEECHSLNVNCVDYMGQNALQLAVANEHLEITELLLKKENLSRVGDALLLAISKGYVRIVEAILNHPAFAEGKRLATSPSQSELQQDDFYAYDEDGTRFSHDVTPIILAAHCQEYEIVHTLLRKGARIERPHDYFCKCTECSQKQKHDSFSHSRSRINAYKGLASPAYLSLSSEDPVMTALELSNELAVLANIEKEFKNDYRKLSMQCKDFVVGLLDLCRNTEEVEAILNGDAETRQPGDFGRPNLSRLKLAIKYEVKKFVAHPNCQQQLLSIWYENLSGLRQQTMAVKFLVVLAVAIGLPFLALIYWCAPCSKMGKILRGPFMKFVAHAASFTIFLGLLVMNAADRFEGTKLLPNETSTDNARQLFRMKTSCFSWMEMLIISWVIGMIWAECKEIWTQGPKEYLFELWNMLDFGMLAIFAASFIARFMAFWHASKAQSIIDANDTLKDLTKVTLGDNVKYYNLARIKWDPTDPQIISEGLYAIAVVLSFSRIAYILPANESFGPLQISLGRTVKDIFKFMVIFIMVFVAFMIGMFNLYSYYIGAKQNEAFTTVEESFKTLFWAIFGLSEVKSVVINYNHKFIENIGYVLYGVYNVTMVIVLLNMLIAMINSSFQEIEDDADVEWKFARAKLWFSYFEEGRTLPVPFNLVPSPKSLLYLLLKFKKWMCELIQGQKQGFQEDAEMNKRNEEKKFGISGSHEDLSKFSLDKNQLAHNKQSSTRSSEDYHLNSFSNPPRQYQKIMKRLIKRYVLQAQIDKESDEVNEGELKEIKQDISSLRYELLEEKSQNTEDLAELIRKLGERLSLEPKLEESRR

The inhibition is how much of the control response was suppressed. `Cc1n[nH]c(C)c1CCCCOc1ccccc1F`: the outcome in [1], in experiment [2], in experiment [3], in experiment [4], in [7] and in experiment [8] was inactive. In addition, the compound was called inactive in experiment [9], in [10], in [11], in experiment [12], in experiment [14] and in experiment [15]. For the same compound, the result in experiment [16] was inactive. The inhibition is 98% (active) in experiment [5], 65% (active) in experiment [6] and 28.3% (active) in experiment [13].

`Cc1cccc(C)c1N1CCc2cn[nH]c21`: the outcome in [1], in [2], in experiment [3], in experiment [4], in [6] and in experiment [7] was inactive. The outcome in experiment [8], in [9], in experiment [10], in experiment [11], in [12] and in experiment [14] was inactive. The outcome in [15] and in [16] was inactive. Also, the inhibition is 84% (active) in [5] and 31.5% (active) in [13].

Take `O=C(COC(=O)c1cccc([N+](=O)[O-])c1)c1ccc2c(c1)OCO2`: the result in experiment [1], in experiment [2], in [3], in [4], in [7] and in [8] was inactive. Also, the result in experiment [9], in experiment [10], in [11], in experiment [12], in experiment [14] and in [15] was inactive. For the same compound, the outcome in experiment [16] was inactive. Besides, the inhibition in experiment [5] is 89% (active); in [6] it was 59% (active); in experiment [13], 25.3% (active).

For `CCCCNc1nc(-c2ccccc2)c(C(=O)OCC)cc1C#N`, the outcome in experiment [1], in [2], in [3], in experiment [4], in experiment [6] and in experiment [7] was inactive. Further, the outcome in [8], in experiment [9], in experiment [10], in experiment [11], in experiment [12] and in [14] was inactive. For the same compound, the outcome in experiment [15] and in experiment [16] was inactive. Further, the results for the inhibition in experiment [5] and in experiment [13] were 94% (active) and 15% (active), respectively.

On to `CC(OC(=O)CNC(=O)c1ccccc1F)C(=O)Nc1nc(-c2ccccc2)cs1` (centres undefined), for which the outcome in [1], in [2], in experiment [3], in experiment [4], in experiment [6] and in experiment [7] was inactive. For the same compound, the result in [8], in experiment [9], in [10], in experiment [11], in experiment [12] and in experiment [14] was inactive. The outcome in experiment [15] and in experiment [16] was inactive. Besides, the inhibition was 78% (active) in [5] and 44.3% (active) in [13].

Turning to `CCc1c(C(=O)N2CCCN(C)CC2)csc1C`, the outcome in [1], in experiment [2], in experiment [3], in experiment [4], in experiment [7] and in [8] was inactive. The compound was called inactive in experiment [9], in experiment [10], in [11], in experiment [12], in [13] and in experiment [14]. Also, the outcome in experiment [15] and in [16] was inactive. Further, the inhibition in experiment [5] is 63% (active); in experiment [6] it was 44% (active).

On to `CCCNC(=O)c1nnsc1S(=O)c1ccc(Cl)cc1` (centres undefined), for which the outcome in experiment [1], in experiment [2], in experiment [3], in experiment [4], in experiment [7] and in experiment [8] was inactive. Further, the compound was classed as inactive in experiment [9], in [10], in experiment [11], in [12], in experiment [14] and in [15]. Moreover, the result in experiment [16] was inactive. Also, the inhibition in experiment [5] is 88% (active); in [6] it was 42% (active); in experiment [13], 20.3% (active).

Regarding `CC1CCCN(CCCN2C(=O)C3C(C(=O)Nc4ccc(Cl)cc4)C4C=CC3(O4)C2C(=O)NC2CCCCC2)C1` (centres undefined), the outcome in experiment [1], in [2], in experiment [3], in [4], in experiment [7] and in [8] was inactive. In addition, the compound was classed as inactive in experiment [9], in experiment [10], in experiment [11], in [12], in experiment [14] and in experiment [15]. For the same compound, the result in experiment [16] was inactive. For the same compound, the inhibition in experiment [5] was 97% (active); in experiment [6], 63% (active); in [13], 26.1% (active).

In the case of `O=C(CN1CCCCC1)N1c2ccccc2Oc2ccccc21`, the result in experiment [1], in experiment [2], in experiment [3], in [4], in [6] and in [7] was inactive. Besides, the result in experiment [8], in experiment [9], in experiment [10], in [11], in experiment [12] and in experiment [14] was inactive. Moreover, the outcome in experiment [15] and in experiment [16] was inactive. The inhibition in experiment [5] is 95% (active); in experiment [13] it was 9.39% (active).

For `CC(C)C1=Nc2cccc3cccc(c23)N1`, the outcome in [1], in experiment [2], in experiment [3], in experiment [4], in [7] and in experiment [8] was inactive. In addition, the result in experiment [9], in experiment [10], in [11], in [12], in experiment [14] and in experiment [15] was inactive. For the same compound, the result in experiment [16] was inactive. For the same compound, the inhibition in experiment [5] is 95% (active); in experiment [6] it was 49% (active); in [13], 17.1% (active).

With `O=C(c1cccc(C(=O)N2CCN(c3ccc(F)cc3)CC2)c1)N1CCN(c2ccc(F)cc2)CC1`, the result in experiment [1], in experiment [2], in [3], in experiment [4], in [7] and in [8] was inactive. Moreover, the call in experiment [9], in experiment [10], in experiment [11], in experiment [12], in [14] and in experiment [15] was inactive. In addition, the outcome in experiment [16] was inactive. For the same compound, the inhibition is 88% (active) in [5], 53% (active) in experiment [6] and 42% (active) in [13].

`CCCCn1c(NC(=O)c2ccccc2)nc2ccccc21`: the outcome in experiment [1], in experiment [2], in experiment [3], in experiment [5], in experiment [6] and in experiment [7] was inactive. Besides, the result in experiment [8], in [9], in experiment [10], in experiment [11], in [12] and in experiment [13] was inactive. Also, the result in [14], in [15] and in experiment [16] was inactive. Besides, the potentiation in experiment [4] is 20% (active).

In the case of `Cc1ccc(Oc2ccccc2/C=N/O)cc1`, the outcome in experiment [1], in experiment [2], in experiment [3], in [4], in experiment [6] and in [7] was inactive. Further, the outcome in experiment [8], in experiment [9], in experiment [10], in experiment [11], in experiment [12] and in experiment [14] was inactive. The outcome in experiment [15] and in [16] was inactive. Also, the inhibition in experiment [5] was 89% (active); in experiment [13], 10.1% (active).

On to `Cc1nc2ccccc2n1CC(O)COc1ccccc1Cl` (centres undefined), for which the outcome in experiment [1], in [2], in experiment [3], in [4], in experiment [7] and in experiment [8] was inactive. The compound was called inactive in [9], in [10], in experiment [11], in [12], in experiment [13] and in experiment [14]. For the same compound, the outcome in experiment [15] and in experiment [16] was inactive. Further, the values for the inhibition in [5] and in [6] were 72% (active) and 40% (active), respectively.

Source of the values: PubChem BioAssay.
